Reference: PubChem BioAssay (NCATS)
Results filed as inconclusive are left out. The source made the active and inactive calls. Calls follow the shape of the dose curve; as a rule, active = well fitted curve in the direction sought with a large enough effect; inconclusive = small, poorly fitted or top-dose-only effect, or another doubt; inactive = no such curve, though single readings can be large or run the other way.

These compounds were tested against Glucagon-like peptide 1 receptor (Homo sapiens) (UniProt P43220) (assay: qHTS of GLP-1 Receptor Agonists: LOPAC Validation (AID 624148;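 also: luminescence from a luciferase reporter switched on by cAMP; 0% is about no effect; higher luminescence signal means agonism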)). Conditions: GLP-1R agonist cell assay; series mostly up to 46.1 µM; activation: at the top concentration.
Chain of Glucagon-like peptide 1 receptor (Homo sapiens) (P43220 whole entry, looked up): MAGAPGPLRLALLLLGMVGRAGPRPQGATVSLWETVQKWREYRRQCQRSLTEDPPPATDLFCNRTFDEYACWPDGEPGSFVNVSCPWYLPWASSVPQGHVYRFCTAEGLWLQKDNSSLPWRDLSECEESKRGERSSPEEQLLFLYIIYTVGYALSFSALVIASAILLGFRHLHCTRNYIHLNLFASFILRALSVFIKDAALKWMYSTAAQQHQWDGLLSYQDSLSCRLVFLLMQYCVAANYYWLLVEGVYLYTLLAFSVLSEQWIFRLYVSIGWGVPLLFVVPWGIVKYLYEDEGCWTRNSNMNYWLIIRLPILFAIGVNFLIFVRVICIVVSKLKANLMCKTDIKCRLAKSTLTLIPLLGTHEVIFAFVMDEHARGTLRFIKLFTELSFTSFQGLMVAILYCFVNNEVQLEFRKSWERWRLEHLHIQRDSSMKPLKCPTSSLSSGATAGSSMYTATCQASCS
In short: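 Agonism scored as increased luciferase luminescence driven by cAMP in HEK293 clones carrying GLP-1R. Cells settled 12 hours, received compound for 4-6 hr at 37 deg C, 5% CO2, and were read after 12 min detection reagent at RT.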
`COC(=O)C1=C(C)NC(C)=C(C(=O)OC)C1c1ccccc1[N+](=O)[O-]` was tested, and the “activation” value was -1.64% (inactive). With `CC[C@H]1CN2CCc3cc(OC)c(OC)cc3[C@@H]2C[C@@H]1C[C@H]1NCCc2cc(OC)c(OC)cc21` the “activation” value was -0.458% (inactive). With `CC(C)(C)c1onc(OCP(=O)(O)O)c1CC(N)C(=O)O` (stereo unspecified) the outcome was “inactive”. With `CN(C)CC[C@@H](c1ccc(Cl)cc1)c1ccccn1` the “activation” value was -1.73% (inactive). With `NC(=O)c1ncn([C@@H]2O[C@H](CO)[C@@H](O)[C@H]2O)n1` the “activation” value was -0.793% (inactive). With `CCN(CC)CCCC(C)Nc1c2ccc(Cl)cc2nc2ccc(OC)cc12` (stereo unspecified) the “activation” value was -1.11% (inactive). With `CN1CCN(C2Cc3ccccc3Sc3ccc(Cl)cc32)CC1` (stereo unspecified) the “activation” value was 9.04% (inactive). In the case of `CC(CN1c2ccccc2Sc2ccccc21)N(C)C` (stereo unspecified), the “activation” value is reported as 10.3% (inactive). For `CC(=O)OCC(=O)[C@@]1(O)CC[C@H]2[C@@H]3CCC4=CC(=O)CC[C@]4(C)[C@H]3C(=O)C[C@@]21C`, the “activation” value was -1.4% (inactive). In the case of `CC1=C(/C=C/C(C)=C/C=C/C(C)=C/C(=O)O)C(C)(C)CCC1`, the “activation” value is reported as -1.59% (inactive). `COCCOC(=O)C1=C(C)NC(C)=C(C(=O)OC/C=C/c2ccccc2)C1c1cccc([N+](=O)[O-])c1` (stereo unspecified) was tested, and the “activation” value was 7.06% (inactive). With `CCCn1cnc2c1c(=O)n(CCCCC(C)=O)c(=O)n2C` the “activation” value was 7.92% (inactive). In the case of `C#CCN(C)Cc1ccccc1`, the “activation” value is reported as -0.959% (inactive). For `CC(C)C(=O)c1c(C(C)C)nn2ccccc12`, the “activation” value was 11.3% (inactive). For `CC(C)(C)[C@]1(O)CCN2C[C@H]3c4ccccc4CCc4cccc(c43)[C@@H]2C1`, the outcome was “inactive”. For `CN(C)CCOC(C)(c1ccccc1)c1ccccn1` (stereo unspecified), the “activation” value was 0.907% (inactive). With `NC(N)=NCCC[C@H](N)C(=O)O` the “activation” value was -2.01% (inactive). For `CC(C)(C(=O)O)c1ccc(C(O)CCCN2CCC(C(O)(c3ccccc3)c3ccccc3)CC2)cc1` (stereo unspecified), the “activation” value was 5.46% (inactive). `CC1=C(CC(=O)O)c2cc(F)ccc2/C1=C\c1ccc(S(C)(=O)=O)cc1` was tested, and the “activation” value was -1.43% (inactive). For `Nc1cc(=O)[nH]c(N)n1`, the “activation” value was 0.373% (inactive). `OCCN1CCN(CCCN2c3ccccc3Sc3ccc(Cl)cc32)CC1` was tested, and the “activation” value was 4.88% (inactive). For `CNCCC(Oc1ccc(C(F)(F)F)cc1)c1ccccc1` (stereo unspecified), the “activation” value was -1.09% (inactive). `CN(C)CCCN1c2ccccc2Sc2ccc(Cl)cc21` was tested, and the “activation” value was 7.8% (inactive). In the case of `C[C@]12CC[C@@H]3c4ccc(O)cc4CC[C@H]3[C@@H]1CCC2=O`, the “activation” value is reported as 5.24% (inactive). With `CSc1ccc2c(c1)N(CCC1CCCCN1C)c1ccccc1S2` (stereo unspecified) the “activation” value was 8.77% (inactive). For `CC(C(O)c1ccc(O)cc1)N1CCC(Cc2ccccc2)CC1` (stereo unspecified), the “activation” value was -1.36% (inactive).
